From PubChem
An excerpt weighted towards active compounds, which were near 2.4% of everything screened.
Cruzain Triton: cruzain (T. cruzi) inhibition with detergent; P25779; purified cruzain, Z-FR-AMC fluorescence, 0.01% Triton; Potency, µM, inactives show max response, negative = inhibition, actives largely listed as inhibitors; hit rate 0.43% among 200,000; AID 1478;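 also: plate controls were neutral wells for no effect and buffer without enzyme for full effect; nearly all actives have a fitted effect of over 40% in size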
Target sequence (P25779 123-467 limits assumed): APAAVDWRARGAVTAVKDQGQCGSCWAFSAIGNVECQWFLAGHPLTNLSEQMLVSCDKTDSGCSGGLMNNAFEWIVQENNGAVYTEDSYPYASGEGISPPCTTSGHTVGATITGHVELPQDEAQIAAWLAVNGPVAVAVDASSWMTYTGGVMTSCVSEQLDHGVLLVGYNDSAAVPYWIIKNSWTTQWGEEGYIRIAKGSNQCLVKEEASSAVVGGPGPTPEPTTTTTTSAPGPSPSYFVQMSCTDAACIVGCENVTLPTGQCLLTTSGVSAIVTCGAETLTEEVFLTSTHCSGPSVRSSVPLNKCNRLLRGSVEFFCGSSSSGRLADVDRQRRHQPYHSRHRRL
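Cruzain (1.5 nM) preincubated 15 min at RT with compound in 100 mM sodium acetate pH 5.5, 5 mM DTT, 0.01% Triton X-100. Reaction started with 2 uM Z-FR-AMC; AMC fluorescence (ex 360/em 450 nm) change over 60 s gave rate.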
Cruzain inh noDet: inhibitors of Trypanosoma cruzi cruzain without detergent; purified cruzain, Z-FR-AMC fluorescence, no detergent; AID 1476; hit rate 2.3% among 200,000; Potency, µM, without a hit: max response, negative = inhibition, most hits filed as inhibitors;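 also: plate controls were enzyme without inhibitor for no effect and buffer without enzyme for full effect; nearly all actives have a fitted effect of over 40% in size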
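Detergent-free condition (0.00005% Triton X-100) in acetate buffer pH 5.5 with DTT. 1.5 nM enzyme and compound were pre-mixed 15 min, then 2 uM Z-FR-AMC substrate added; reaction progress from fluorescence change between first and third reads (60 s).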
* marks the source's active call; other numbers are inactive results; ? = inconclusive. Calls follow the shape of the dose curve; as a rule, active = well fitted curve in the direction sought with a large enough effect; inconclusive = small, poorly fitted or top-dose-only effect, or another doubt; inactive = no such curve, though single readings can be large; an effect the other way counts as inactive or inconclusive. Potency is read from the fitted curve at half-maximal effect.

SMILES	Cruzain Triton	Cruzain inh noDet
COc1ccc(CNc2nc(-c3cccnc3)nc3ccccc23)c(OC)c1	-4%	8%
CCOc1ccc(NC(=O)C(=O)NCCc2csc(-c3ccc(F)cc3)n2)cc1	-1%	0%
COc1ccccc1/C=C/c1nc(C#N)c(NCC(C)C)o1	7%	27%
COc1cccc(Nc2nc(-c3sc(N)nc3C)cs2)c1	?	13µM*
CSc1cccc(NC(=O)CC(c2cccs2)N2Cc3ccccc3C2=O)c1 (stereo not given)	-2%	-16%
CCc1cccc(C)c1NC(=O)COC(=O)c1c2c(nc3ccccc13)/C(=C\c1cccs1)CCC2	0%	7.9µM*
CCCCC[C@H](O)/C=C/C=C/C=C/[C@H](O)C/C=C\CCCC(=O)O	1%	-5%
O=C(CN1CCCN(Cc2ccccc2Cl)S1(=O)=O)Nc1ccc2c(c1)OCCO2	-3%	14%
COC(=O)NC(c1ccccc1)c1c[nH]c2ccc(OC)cc12 (stereo not given)	2%	-12%
CC(C)Oc1cccc(C2CC(=O)Nc3cc4c(cc32)OCO4)c1 (stereo not given)	-9%	-5%
O=C(NCCc1nc2ccccc2[nH]1)c1ccc(Cl)c([N+](=O)[O-])c1	1.3µM*	2µM*
COC(=O)c1sccc1NC(=S)N1CCCCC1	-1%	-2%
CN1CCN(CC(=O)Nc2cccc3ccccc23)CC1	2%	6%
Cc1ccc(C)c(CN2C(=O)N(c3cc(Cl)ccc3C)S(=O)(=O)c3ccccc32)c1	3%	21%
Fc1ccc2[nH]c3c(NCCN4CCOCC4)ncnc3c2c1	?	20µM*
O=C(NCCCc1nc2ccccc2n1Cc1c(F)cccc1Cl)C1CCCCC1	-1%	-10%
Cc1ccc(OCc2nnc(NC(=O)c3ccco3)s2)cc1	-1%	-11%
CC(C)CC(C(=O)Nc1oc(-c2ccco2)c(-c2ccco2)c1C#N)N1C(=O)c2ccccc2C1=O (stereo not given)	-22%	32µM*
CC(C)Oc1ccc(CNC(=O)c2cnc3sc(N4CCCCC4)nn3c2=O)cc1	1%	-1%
Nc1c(-c2nc(-c3ccccc3Cl)no2)nnn1-c1ccccc1C(F)(F)F	3%	39%
COc1ccc(Cn2c(CCC(=O)Nc3ccc(C)cc3C)nc3cccnc32)cc1	1%	19%
O=c1c(O)cc(C2Oc3cc(O)cc(O)c3CC2O)cc2c(C3Oc4cc(O)cc(O)c4CC3O)cc(O)c(O)c12 (stereo not given)	25µM*	-22%
COC(=O)c1ccc(CC(=O)c2nc3ccccc3s2)cc1	-2%	32µM*
Cc1oc2c(cc(NS(=O)(=O)c3ccc(Br)cc3)c3ccccc32)c1C(=O)OCc1ccccc1	-2%	-27%
O=C(COC(=O)CNC(=O)c1ccccc1)Nc1ccc(Cl)cc1C(F)(F)F	16µM*	13µM*
SMILES	Cruzain Triton	Cruzain inh noDet
O=S(=O)(c1ccc2nc(Nc3cccc(F)c3)ccc2c1)N1CCCC1	-17%	-29%
Cc1cc(/C=C2\Cc3ccccc3C2=O)c(C)n1-c1ccccc1	-8%	16µM*
COc1ccc(S(=O)(=O)c2c(Nc3c(C)cccc3C)sc(C(=O)c3ccc4c(c3)OCO4)c2N)cc1	-3%	7.9µM*
Cc1cc(C(=O)CSc2nnc(-c3ccco3)o2)c(C)n1Cc1ccco1	-2%	16%
C=CCN(CC=C)S(=O)(=O)c1ccc(NC(=S)NC(=O)c2ccc(-c3ccccc3)cc2)cc1	1%	-8%
CCN(c1ccccc1)S(=O)(=O)c1ccc(Cl)c(NC(=O)COC(=O)c2cccc(OC)c2O)c1	-4%	?
O=c1cc2nc(-c3cccs3)nc(SCCOc3ccc(Cl)cc3)n2[nH]1	4%	-3%
Cc1ccc(NC(=O)N(Cc2ccc3c(c2)OCO3)Cc2cc3cc4c(cc3[nH]c2=O)OCCO4)cc1	2%	32µM*
COc1ccc(Br)cc1CNCc1c(C(=O)O)c(C)n(Cc2ccccc2C)c1C	-4%	5%
CCOC(=O)c1cc2c(=O)n3cccc(C)c3nc2n(Cc2ccco2)c1=NC(=O)c1cccnc1	-9%	?
COc1cc(Nc2nc(SCc3ccc(Cl)cc3)nc3ccccc23)cc(OC)c1	4%	?
Cc1cccc(C)c1-n1c(C)cc(/C=N\Nc2ccc([N+](=O)[O-])cn2)c1C	-4%	16µM*
CC(C)c1ccc(N2C(=O)CS(=O)(=O)C23C(=O)N(Cc2cccc(F)c2)c2ccccc23)cc1 (stereo not given)	-3%	2.5µM*
Cc1cccc(CNC(=O)CN2C(=O)C3CCCCN3c3ccc(C(=O)N4CCCC4)cc32)c1 (stereo not given)	-1%	-3%
CC(C)Oc1ccc(Br)cc1/C=N\NC(N)=S	0.25µM*	0.032µM*
Cc1ccc(CCNc2ncnc3onc(C)c23)cc1	-3%	9%
COc1ccc(Oc2ncc3nc(-c4ccccc4)c(=O)n(Cc4cccs4)c3n2)cc1	-1%	25µM*
O=S(=O)(Nc1nc2ccccc2nc1Nc1ccc2c(c1)OCO2)c1ccccc1	-3%	?
O=C(Nc1ccc(Cl)cc1)Nc1nnc(SCc2ccc(Cl)cc2)s1	1%	7.9µM*
COc1cc2c(cc1OC)[C@@]13CCN4CC5=CCO[C@H](CC(=O)O)[C@@H]([C@H]1N2)[C@H]5C[C@H]43	5%	-1%
N#CCCn1c(=O)c(CCc2ccccc2)nc2cnc(Nc3ccccc3)nc21	1%	?
CCOC(=O)c1cc(-c2ccccc2)sc1NC(=O)CC(C)C	-9%	-10%
CCC(C)(C)NC(=S)Nc1ccc(-c2nc3ccc(C)cc3s2)cc1	-2%	?
O=[N+]([O-])c1ccc2c(c1)C(N1CCOCC1)/C(=C/COc1ccc3ccccc3c1Br)O2 (stereo not given)	-4%	25µM*
COc1ccc(CNC(=O)c2ccc(N3CCCC3)c(NC(=O)NCc3ccc(F)cc3)c2)cc1	-5%	3%
SMILES	Cruzain Triton	Cruzain inh noDet
COc1ccc(/C=C2\SC(=S)N(CCC(=O)NC3=NCCS3)C2=O)cc1OC	-12%	-15%
O=C(CCSCc1cccc(Cl)c1)NCc1ccc(F)cc1Cl	-1%	14%
COC(=O)CN1C(=O)C(O)(c2c(C)[nH]c3ccccc23)c2ccccc21 (stereo not given)	7%	-7%
COc1ccc(CN=Cc2[nH]c3ccc(Br)c(Cl)c3c2O)cc1	-15%	25µM*
O=[N+]([O-])c1cccc(/C=N\N2CCN(c3ccc(Cl)cc3)CC2)c1	-2%	25µM*
COc1ccccc1/C=C/c1nc(C#N)c(N2CCN(C)CC2)o1	-29%	25µM*
O=[N+]([O-])c1cc(C(F)(F)F)ccc1N1CCN(S(=O)(=O)c2ccc3ccccc3c2)CC1	0%	25µM*
Cc1cc(SCC(=O)NCc2ccccc2Cl)nc(=O)[nH]1	-1%	-10%
CCN(CC)S(=O)(=O)c1ccc(C(=O)NCCSc2c(-c3ccccc3)[nH]c3ccccc23)cc1	2%	?
CN(C)S(=O)(=O)c1cccc(NC(=O)COC(=O)c2ccc(Br)o2)c1	-2%	1%
CCC(=O)Nc1cc2nn(-c3ccc(OC)cc3)nc2cc1C	8%	?
COc1ccc(Cl)cc1NC(=O)c1cc(-c2ccc3c(c2)OCO3)on1	-1%	4%
COc1ccccc1-c1csc(NC(=O)c2cc(-c3cccs3)nc3ccccc23)n1	-3%	4µM*
COc1ccc(-c2nn(CCC(=O)O)cc2/C=C2\SC(N)=NC2=O)cc1OC	-4%	3%
CCCCCCC(=O)Nc1nc(C)c(-c2csc(Nc3cc(OC)ccc3OC)n2)s1	-2%	10µM*
COCCNC(=O)CCCn1c(SCC(=O)Nc2cccc(C)c2)nc2c(sc3ccccc32)c1=O	2%	12%
Cc1nc2cnc(N(C)C)nc2n(-c2ccccc2)c1=O	-1%	-8%
CCOC(=O)CSc1nnc2n(-c3ccccc3)c(=O)c3c4c(sc3n12)CC(C(C)(C)C)CC4 (stereo not given)	-12%	25%
